Experimental findings from PubChem BioAssay (EPA / NIEHS) are described below.

Where “and” joins values, the source holds several entries; their conditions need not be identical. Equal values may be shown once. Some structures have more than one record in an assay (separate samples or runs), and their calls can disagree. Calls of active or inactive are those of the source. How the source made its calls: active means hit-call score of the fitted dose curve at least 0.9, where 1 is the maximum; inactive means score below 0.9.

Read-out in the experiment: Pselectin, SELP (gene 6403)
The experiment in a line: BSK_4H_Pselectin: BioMAP Diversity Plus: 4H Assay for Pselectin Biomarker Activity (AID 2283026). The following applies: primary human endothelial cells (HUVEC); actives raise or lower the signal. How it is done:
BSK_4H is a cell-based, multiplexed-readout assay that uses umbilical vein endothelium, a human vascular primary cell, with measurements taken at 24 hours after chemical dosing in a 96-well plate.BSK_4H_Pselectin is an assay component measured in the BSK_4H assay. It measures P-Selectin antibody related to regulation of gene expression using ELISA technology.Data from the assay component BSK_4H_Pselectin was analyzed into 1 assay endpoint. This assay endpoint, BSK_4H_Pselectin, was analyzed with bidirectional fitting relative to DMSO as the negative control and baseline of activity. Using a type of binding reporter, gain or loss-of-signal activity can be used to understand changes in the signaling as they relate to the gene SELP. Furthermore, this assay endpoint can be referred to as a primary readout, because this assay has produced multiple assay endpoints where this one serves a signaling function. To generalize the intended target to other relatable targets, this assay endpoint is annotated to the cell adhesion molecules intended target family, where the subfamily is selectins.
The levels of cell surface (or secreted, indicated by the prefix "s") biomarker endpoints were measured by ELISA. Overt cytotoxicity to cells in confluent adherent cultures (all systems other than the BT system) was assessed by measuring total protein levels using sulforhodamine B (SRB) staining in parallel cultures at the time of biomarker measurements, indicated as SRB endpoints. For proliferation assays for adherent cell types, individual cell types are cultured at sub-confluence and relative cell numbers quantified by SRB staining at time points optimized for each system (48 h: 3C and CASM3C systems; 72 h: BT and HDF3CGF systems; 96 h: SAg system). SRB was performed by staining cells with 0.1% SRB after fixation with 10% TCA and reading wells at 560 nm.Viability and proliferation of PBMC (T cells) was quantified by Alamar Blue reduction for the SAg and BT systems. For PBMC viability (referred to as PBMC Cytotoxicity within the assay endpoint names), cells were plated (75,000/well in a 96-well plate) and then chemical samples added for 1 h before addition of activators, SEB and TSST-1 (20 ng/mL final concentration each). Cells were incubated for 90 h. Then, Alamar Blue (20 uL/well) (Invitrogen, Cat DAL1100) was added for 6 h, and the plates were read with a fluorescence microplate reader at 546/580 nm (excitation/emission). For PBMC proliferation, cells were plated and activated as above but incubated for only 16 h prior to addition of Alamar Blue. Plates were read after 6 h.
As usually defined, the AC50 is the concentration giving half of the maximal activity seen. For the compound `ClC1C(Cl)C(Cl)C(Cl)C(Cl)C1Cl` (stereo not given), the AC50 is 5.2 µM (active) and the outcome was inactive.
Regarding `Cc1[nH]c(=O)n(C(C)(C)C)c(=O)c1Cl`, the result was inactive.
As for `Oc1cc(Cl)ccc1Oc1ccc(Cl)cc1Cl`, the half-maximal activity concentration (AC50) was 12.3 µM (active) [middle of 4 runs].
Take `O=C(Nc1ccccc1)Nc1cnns1`: the outcome was inactive.
On to `CCc1ccc(C(=O)NN(C(=O)c2cc(C)cc(C)c2)C(C)(C)C)cc1`, for which the outcome was inactive.
With `CCS(=O)(=O)c1cccnc1S(=O)(=O)NC(=O)Nc1nc(OC)cc(OC)n1`, the result was inactive.
For `CC1(c2ccc(Oc3ccccc3)cc2)OC(=O)N(Nc2ccccc2)C1=O` (stereo not given), the AC50 is 31.7 µM (active).
As for `O=S(=O)(O)C(F)(F)C(F)(F)C(F)(F)C(F)(F)C(F)(F)C(F)(F)C(F)(F)C(F)(F)F`, the AC50 is 12.2 µM (active) and 3.81 µM (active); the result was inactive.
Take `OCCOc1ccccc1`: the result was inactive.
As to `O=C(O)C(F)(F)C(F)(F)C(F)(F)C(F)(F)C(F)(F)C(F)(F)C(F)(F)F`, the outcome was inactive.
Take `C#CCN1C(=O)COc2cc(F)c(N3C(=O)C4=C(CCCC4)C3=O)cc21`: the outcome was inactive.
As to `O=[N+]([O-])c1c(Cl)c(Cl)c(Cl)c(Cl)c1Cl`, the result was inactive.
`CN1CSC(=S)N(C)C1`: the half-maximal activity concentration (AC50) is 6.08 µM (active).
For `[2H]C1([2H])[n+]2ccccc2-c2cccc[n+]2C1([2H])[2H]`, the outcome was inactive.
Same read-out and setting: the value for `O=C(NC(=O)c1c(F)cccc1F)Nc1ccc(OC(F)(F)C(F)OC(F)(F)F)c(Cl)c1` (stereo not given) was “inactive”; that for `CC1(C)C(C=C(Cl)Cl)C1C(=O)OC(C#N)c1ccc(F)c(Oc2ccccc2)c1` (stereo not given) was “inactive”.
The same measure, in the same setting: the value for `N#CN` was “inactive”.
Consider `O=S1OCC2C(CO1)C1(Cl)C(Cl)=C(Cl)C2(Cl)C1(Cl)Cl` (stereo not given), for which the AC50 was 27.3 µM (active).
Still for that read-out and setting: the value for `COC(=O)c1ccccc1S(=O)(=O)NC(=O)N(C)c1nc(C)nc(OC)n1` was 12.9 µM (active); that for `CCCN(CCOc1c(Cl)cc(Cl)cc1Cl)C(=O)n1ccnc1` was 33.8 µM (active).
For the compound `CNC(=O)Oc1ccccc1OC(C)C`, the outcome was inactive.
As to `CCOc1nc(NC)nc(NC(=O)NS(=O)(=O)c2ccccc2C(=O)OC)n1`, the result was inactive.
Same read-out and setting: the same measure for `CCOC1Oc2ccc(OS(C)(=O)=O)cc2C1(C)C` (stereo not given): “inactive”; for `COC(=O)c1ccccc1CS(=O)(=O)NC(=O)Nc1nc(OC)cc(OC)n1`: “inactive”.
The same measure, in the same setting: the value for `CC(C)(C)C(O)C(Oc1ccc(Cl)cc1)n1cncn1` (stereo not given) was “inactive”.
On the same count and under the same terms, the same measure for `Clc1ccccc1-c1nnc(-c2ccccc2Cl)nn1`: “inactive”.
In the case of `CCOCN(C(=O)CCl)c1c(C)cccc1CC`, the AC50 was 11.4 µM (active).
On to `CNC(=O)Oc1cccc(N=CN(C)C)c1`, for which the result was inactive.
On the same count and under the same terms, the value for `CNC(=O)CSP(=S)(OC)OC` was “inactive”.
For the compound `CCC(C)(NC(=O)c1cc(Cl)c(C)c(Cl)c1)C(=O)CCl` (stereo not given), the AC50 is 12 µM (active).
For `COc1cc(OC)nc(NC(=O)NS(=O)(=O)c2cc(NC=O)ccc2C(=O)N(C)C)n1`, the outcome was inactive.
Still for that read-out and setting: the value for `COc1nn(CSP(=S)(OC)OC)c(=O)s1` was “inactive”; that for `O=C(O)COc1ccc(Cl)cc1Cl` was “inactive”.
Turning to `Cc1cc(C)nc(NC(=O)NS(=O)(=O)c2ccccc2C(=O)OC2COC2)n1`, the outcome was inactive.
The same measure, in the same setting: the value for `COP(=S)(OC)Oc1ccc([N+](=O)[O-])cc1` was “inactive”.
Take `CCC(C)(C)C(=O)OC1=C(c2ccc(Cl)cc2Cl)C(=O)OC12CCCCC2`: the AC50 was 36.5 µM (active).
With `CC(C)(C)C(O)/C(=C\c1ccc(Cl)cc1Cl)n1cncn1` (stereo not given), the AC50 is 32.1 µM (active).
Turning to `O=[N+]([O-])/N=C1\NCCN1Cc1ccc(Cl)nc1`, the outcome was inactive.
